In PubChem BioAssay:

target: Focal adhesion kinase 1 (Homo sapiens) (UniProt Q05397); assay: PTK2 protein binding on printed compound slides – biochemical, small-molecule microarray, 635/667 nm fluorescence, BSA, DTT, primary screen (AID 1130); details: 635 nm fluorescence, higher = more signal;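 further: composite of spot emission at 667 nm and signal to noise over triplicate slides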
Sequence (Q05397 whole entry, looked up): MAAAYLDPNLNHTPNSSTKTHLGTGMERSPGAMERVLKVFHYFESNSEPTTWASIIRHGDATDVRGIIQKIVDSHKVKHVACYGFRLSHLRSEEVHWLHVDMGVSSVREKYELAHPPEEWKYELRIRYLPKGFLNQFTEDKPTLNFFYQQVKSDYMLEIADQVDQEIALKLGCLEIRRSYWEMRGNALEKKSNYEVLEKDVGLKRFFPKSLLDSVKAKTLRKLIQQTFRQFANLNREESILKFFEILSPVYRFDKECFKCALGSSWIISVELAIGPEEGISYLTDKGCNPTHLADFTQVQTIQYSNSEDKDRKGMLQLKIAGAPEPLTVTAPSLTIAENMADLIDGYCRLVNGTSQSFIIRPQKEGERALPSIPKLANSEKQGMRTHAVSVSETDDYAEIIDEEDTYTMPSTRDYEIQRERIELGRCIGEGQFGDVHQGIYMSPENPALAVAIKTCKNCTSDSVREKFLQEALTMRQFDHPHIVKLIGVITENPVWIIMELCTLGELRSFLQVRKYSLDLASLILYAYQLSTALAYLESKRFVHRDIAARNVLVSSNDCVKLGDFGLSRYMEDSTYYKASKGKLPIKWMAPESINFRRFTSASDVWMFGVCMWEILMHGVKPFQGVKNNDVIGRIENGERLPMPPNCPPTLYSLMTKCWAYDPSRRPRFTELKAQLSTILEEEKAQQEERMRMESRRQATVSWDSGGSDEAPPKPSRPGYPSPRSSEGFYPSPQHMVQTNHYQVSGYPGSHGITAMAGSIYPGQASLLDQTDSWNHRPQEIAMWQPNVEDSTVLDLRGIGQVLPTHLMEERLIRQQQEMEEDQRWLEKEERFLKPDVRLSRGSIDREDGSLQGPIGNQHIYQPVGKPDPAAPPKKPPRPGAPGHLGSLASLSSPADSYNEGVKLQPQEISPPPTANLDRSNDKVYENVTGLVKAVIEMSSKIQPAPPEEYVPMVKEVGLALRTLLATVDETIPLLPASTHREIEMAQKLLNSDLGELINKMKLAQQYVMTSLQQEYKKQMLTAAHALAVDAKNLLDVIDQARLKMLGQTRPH

Going from COc1cc(C(O)C2C=CC3C(=O)N(c4ccccc4)C(=O)C3N2Nc2ccc(C#N)cc2)cc(OC)c1OC (configuration not stated) to O=C1C2C=CC(C(O)c3ccc(B(O)O)cc3)N(Nc3ccccc3)C2C(=O)N1c1ccccc1 (configuration not stated), the composite z-score rises from 1.04 to 1.44.

First: NCCCCCCNC(=O)[C@H]1C[C@H]2C(=O)NCC(=O)N2[C@H]1c1cccc(OCCO)c1
Second: CC(=O)NCCCC[C@@H]1NC(=O)[C@H]2C[C@@H](C(=O)NCCCCCC[N+](C)(C)C)[C@@H](c3cccc(OCCO)c3)N2C1=O
The composite z-score of the first is higher: 0.215 for the first, 0.207 for the second.

Compared with COc1cccc(C(=O)O[C@H]2CC[C@]3(C)C4=C(CCC3C2(C)C)[C@]2(C)CC[C@H]([C@H](C)CCCC(C)C)[C@@]2(C)CC4)c1 (some centres not stated), COC(=O)[C@@]1(Cc2ccc(F)cc2)[C@H]2c3cc(C(=O)N(C)C)n(CCc4ccccn4)c3C[C@H]2CN1C(=O)c1ccccc1 is higher in composite z-score: -0.404 for the first, 0.994 for the second.

First: CCOC(=O)C[C@H]1[C@H](OC(=O)Cc2ccc3c(c2)OCO3)[C@@H](NC(=O)c2ccc(-c3ccccc3)cc2)c2cc(OCCCO)ccc2N1C(=O)c1ccccc1
Second: O=C(O)[C@@]1(Cc2ccccc2)N=C(c2ccc(OCCCO)cc2)O[C@H]1c1ccccc1
The composite z-score of the first is higher: 0.356 for the first, -0.233 for the second.

Compared with O=C1OCCC=C[C@H]2OC34C=CCN(Cc5ccccc5)C(=O)[C@H]3N(CCCCCO)C(=O)[C@@H]4C12 (some centres not stated), O=C1OCC=C[C@H]2OC34C=CCN(c5ccc6ccccc6c5)C(=O)[C@H]3N(CCCO)C(=O)[C@@H]4[C@@H]12 (some centres not stated) is lower in composite z-score: 1.95 for the first, -0.409 for the second.

Compared with CS(=O)(=O)CCOC(=O)C1=CC(CCCO)=CC(c2cccs2)N(Cc2cc3c(cc2Br)OCO3)C=C1C(=O)OCCS(C)(=O)=O (configuration not stated), COCCOC(=O)N1C(=O)[C@@]2(c3cc(C#CCCO)ccc31)[C@H](c1ccc(O)cc1)N1[C@H](c3ccccc3)[C@H](c3ccccc3)OC(=O)[C@H]1[C@@H]2C(N)=O is lower in composite z-score: 1.11 for the first, 0.0329 for the second.

Compared with O=C1O[C@@H](c2ccccc2)[C@@H](c2ccccc2)N2[C@@H](c3ccc(OCCO)cc3)[C@]3(C(=O)Nc4ccc(C#CC5=CCCCC5)cc43)[C@@H](C(=O)O)[C@H]12, NC(=O)NCC#Cc1ccc2c(c1)[C@]1(C(=O)N2)[C@H](C(=O)N2CCCCCCC2)[C@H]2C(=O)O[C@H](c3ccccc3)[C@H](c3ccccc3)N2[C@@H]1c1ccc(OCCO)cc1 is lower in composite z-score: 1.31 for the first, 0.773 for the second.

First: C=CC[C@@]1(C(=O)NCC(O)CO)N=C(c2ccc(OCCCO)cc2)O[C@@H]1c1ccccc1N=[N+]=[N-] (some centres not stated)
Second: CN(C)CCCNC(=O)[C@@]1(Cc2ccccc2I)c2ccccc2C(=O)N(Cc2ccccc2C(F)(F)F)[C@H]1c1ccc(CO)cc1
The composite z-score of the first is lower: -0.121 for the first, 0.17 for the second.

Going from NC(=O)NCC#Cc1ccc2c(c1)[C@]1(C(=O)N2)[C@H](C(=O)NC[C@H](O)c2ccccc2)[C@H]2C(=O)O[C@H](c3ccccc3)[C@H](c3ccccc3)N2[C@@H]1c1ccc(O)cc1 to COC(=O)c1ccc(C23CC2(C(NP(=O)(c2ccccc2)c2ccccc2)c2ccccc2)C3)cc1 (configuration not stated), the composite z-score rises from 0.58 to 1.2.

Compared with CCOC(=O)C1=CCC(c2ccc([N+](=O)[O-])cc2)N(S(=O)(=O)c2ccc(C)cc2)C1 (configuration not stated), CCC[C@@H]1C=C(C(=O)O)[C@H](c2ccc(C)cc2)N1S(=O)(=O)c1ccc(C)cc1 is lower in composite z-score: 0.801 for the first, 0.354 for the second.

Work on COc1ccc(C(O)C2C=CC3C(=O)NC(=O)C3N2Nc2ccccn2)cc1OCc1ccccc1 (configuration not stated) yielded a composite z-score of -0.0511.

tested on: Fibrinogen (Alexa647-labelled); assay: Alexa647-fibrinogen binding to printed small molecules – biochemical, small-molecule microarray, 635/667 nm fluorescence, artefact control for SMM control-protein annotation, profiling panel (AID 1131); details: fibrinogen-A647 binding fluorescence, higher = more signal;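 further: z-score merges 667 nm fluorescence with per-spot signal-to-noise over triplicate slides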

First: O=C1O[C@H](c2ccccc2)[C@H](c2ccccc2)N2[C@H]1[C@@H](C(=O)N1CCN(c3ncccn3)CC1)[C@]1(C(=O)Nc3ccccc31)[C@H]2c1ccc(OCCO)cc1
Second: C=CCNC(=O)[C@@H]1[C@H]2C(=O)O[C@H](c3ccccc3)[C@H](c3ccccc3)N2[C@H](c2ccc(OCCO)cc2)[C@@]12C(=O)Nc1ccccc12
The composite z-score of the first is lower: -0.206 for the first, 0.934 for the second.

First: CC(C)C[C@@H]1NC(=O)[C@@H]2C[C@H](C(=O)NCCCCCC[N+](C)(C)C)[C@H](c3ccc(O)cc3)N2C1=O
Second: CC(=O)NCCCC[C@@H]1NC(=O)[C@H]2C[C@@H](C(=O)NCCCCCC[N+](C)(C)C)[C@@H](c3cccc(OCCO)c3)N2C1=O
The composite z-score of the first is lower: 0.427 for the first, 0.77 for the second.

Compared with CCCC[C@H]1OB(O)C[C@H]2C1=C(C)C[C@H]1C(=O)N(Cc3ccccc3)C(=O)[C@H]12, O=C1OCCC=C[C@H]2OC34C=CCN(Cc5ccccc5)C(=O)[C@H]3N(CCCCCO)C(=O)[C@@H]4C12 (some centres not stated) is lower in composite z-score: 0.311 for the first, -1.44 for the second.

Going from COc1ccc(C#Cc2ccc3c(c2)[C@]2(C(=O)N3)[C@H](C(=O)NC[C@H](O)c3ccccc3)[C@H]3C(=O)O[C@H](c4ccccc4)[C@H](c4ccccc4)N3[C@@H]2c2ccc(OCCO)cc2)cc1 to NC(=O)NCC#Cc1ccc2c(c1)[C@]1(C(=O)N2)[C@H](C(=O)NC[C@H](O)c2ccccc2)[C@H]2C(=O)O[C@H](c3ccccc3)[C@H](c3ccccc3)N2[C@@H]1c1ccc(O)cc1, the composite z-score falls from 0.964 to 0.673.

Compared with COCCOC(=O)N1C(=O)[C@@]2(c3cc(C#CCNC(N)=O)ccc31)[C@H](c1ccc(O)cc1)N1[C@H](c3ccccc3)[C@H](c3ccccc3)OC(=O)[C@H]1[C@@H]2C(=O)Nc1nc2ccccc2s1, COCCOC(=O)N1C(=O)[C@@]2(c3cc(C#CCCO)ccc31)[C@H](C(=O)NC[C@H](O)c1ccccc1)[C@H]1C(=O)O[C@H](c3ccccc3)[C@H](c3ccccc3)N1[C@@H]2c1ccc(O)cc1 is lower in composite z-score: 0.558 for the first, -0.134 for the second.

Compared with COC(=O)[C@@]1(Cc2ccccc2)[C@H]2c3cc(C(=O)N4CCCC4)n(Cc4ccc(C)o4)c3C[C@H]2CN1C(=O)c1ccccc1, COC(=O)[C@@]1(Cc2ccc(F)cc2)[C@H]2c3cc(C(=O)N(C)C)n(CCc4ccccn4)c3C[C@H]2CN1C(=O)c1ccccc1 is higher in composite z-score: -0.809 for the first, 0.0039 for the second.

Going from COc1cc2c(cc1OC)CN(C(=O)[C@@H]1[C@H]3C(=O)O[C@H](c4ccccc4)[C@H](c4ccccc4)N3[C@H](c3ccccc3OCCO)[C@@]13C(=O)Nc1ccc(C#CCNC(N)=O)cc13)CC2 to NC(=O)NCC#Cc1ccc2c(c1)[C@]1(C(=O)N2)[C@H](C(=O)N2CCCCCCC2)[C@H]2C(=O)O[C@H](c3ccccc3)[C@H](c3ccccc3)N2[C@@H]1c1ccc(OCCO)cc1, the composite z-score falls from 0.933 to 0.909.

First: COC(=O)[C@@]1(Cc2ccc(OC)cc2)[C@H]2c3cc(C(=O)N(C)C)n(Cc4c(OC)[nH]cc(C)c4=O)c3C[C@H]2CN1C(=O)c1ccccc1
Second: CCOC(=O)C[C@H]1[C@H](OC(=O)Cc2ccc3c(c2)OCO3)[C@@H](NC(=O)c2ccc(-c3ccccc3)cc2)c2cc(OCCCO)ccc2N1C(=O)c1ccccc1
The composite z-score of the first is lower: 0.324 for the first, 0.672 for the second.

Going from COC(=O)[C@]1(Cc2ccccc2N=[N+]=[N-])N=C(c2ccc(OCCCO)cc2)O[C@@H]1c1ccccc1N=[N+]=[N-] to [N-]=[N+]=NCc1ccccc1[C@@H]1OC(c2ccc(OCCCO)cc2)=N[C@]1(Cc1ccccc1N=[N+]=[N-])C(=O)NCc1ccccc1, the composite z-score falls from 0.482 to 0.198.

First: Cc1ccc(S[C@]2(C(=O)NC3CC3)CC(=O)N(C3CCCCC3)[C@@H]2c2ccc(CO)cc2I)cc1
Second: CC(C)NC(=O)[C@@H]1c2ccccc2C(=O)N(Cc2ccccc2)[C@H]1c1ccc(CO)cc1
The composite z-score of the first is higher: 0.304 for the first, -0.367 for the second.

Going from [N-]=[N+]=NCc1ccccc1[C@H]1OC(c2ccc(OCCCO)cc2)=N[C@@]1(CCS(=O)(=O)c1ccccc1)C(=O)N1CCOCC1 to O=C(O)[C@@]1(Cc2ccccc2)N=C(c2ccc(OCCCO)cc2)O[C@H]1c1ccccc1, the composite z-score falls from 1.04 to 0.967.

Going from COc1cc(C(O)C2C=CC3C(=O)N(c4ccccc4)C(=O)C3N2Nc2ccc(C#N)cc2)cc(OC)c1OC (configuration not stated) to O=C1C2C=CC(C(O)c3ccc(B(O)O)cc3)N(Nc3ccccc3)C2C(=O)N1c1ccccc1 (configuration not stated), the composite z-score falls from 1.11 to -0.0877.

First: NCCCCCCNC(=O)[C@H]1C[C@H]2C(=O)NCC(=O)N2[C@H]1c1cccc(OCCO)c1
Second: C=CC[C@@]1(C(=O)NCC(O)CO)N=C(c2ccc(OCCCO)cc2)O[C@@H]1c1ccccc1N=[N+]=[N-] (some centres not stated)
The composite z-score of the first is higher: 0.794 for the first, 0.415 for the second.

Going from COc1cccc(C(=O)O[C@H]2CC[C@]3(C)C4=C(CCC3C2(C)C)[C@]2(C)CC[C@H]([C@H](C)CCCC(C)C)[C@@]2(C)CC4)c1 (some centres not stated) to O=C1O[C@@H](c2ccccc2)[C@@H](c2ccccc2)N2[C@@H](c3ccc(OCCO)cc3)[C@]3(C(=O)Nc4ccc(C#CC5=CCCCC5)cc43)[C@@H](C(=O)O)[C@H]12, the composite z-score rises from -0.133 to 0.865.

Going from CS(=O)(=O)CCOC(=O)C1=CC(CCCO)=CC(c2cccs2)N(Cc2cc3c(cc2Br)OCO3)C=C1C(=O)OCCS(C)(=O)=O (configuration not stated) to COCCOC(=O)N1C(=O)[C@@]2(c3cc(C#CCCO)ccc31)[C@H](c1ccc(O)cc1)N1[C@H](c3ccccc3)[C@H](c3ccccc3)OC(=O)[C@H]1[C@@H]2C(N)=O, the composite z-score falls from 1.01 to 0.19.

Going from CN(C)CCCNC(=O)[C@@]1(Cc2ccccc2I)c2ccccc2C(=O)N(Cc2ccccc2C(F)(F)F)[C@H]1c1ccc(CO)cc1 to COC(=O)c1ccc(C23CC2(C(NP(=O)(c2ccccc2)c2ccccc2)c2ccccc2)C3)cc1 (configuration not stated), the composite z-score rises from 0.836 to 0.984.

First: CCOC(=O)C1=CCC(c2ccc([N+](=O)[O-])cc2)N(S(=O)(=O)c2ccc(C)cc2)C1 (configuration not stated)
Second: CCC[C@@H]1C=C(C(=O)O)[C@H](c2ccc(C)cc2)N1S(=O)(=O)c1ccc(C)cc1
The composite z-score of the first is lower: -0.0411 for the first, 1.04 for the second.

First: COc1ccc(C(O)C2C=CC3C(=O)NC(=O)C3N2Nc2ccccn2)cc1OCc1ccccc1 (configuration not stated)
Second: O=C1OCC=C[C@H]2OC34C=CCN(c5ccc6ccccc6c5)C(=O)[C@H]3N(CCCO)C(=O)[C@@H]4[C@@H]12 (some centres not stated)
The composite z-score of the first is higher: 0.816 for the first, -0.669 for the second.
